# Compound activity deposited in PubChem by several laboratories.
# Peg3 promoter: Peg3 promoter-driven luciferase inhibitors, primary screen, cell-based, HeLa, luciferase luminescence; HeLa PEG-Prom luciferase reporter, overnight; inhibition, % at 20 µM; 360,000 compounds, 1.7% hits; AID 588405, 2011;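 active = inhibition of at least 50% at 20 µM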
# EWS-Fli inh: EWS/Fli-driven NR0B1 reporter inhibitors, primary screen, A673 cells, NR0B1 luciferase, luminescence, MLPCN library; viability-normalised; inhibition, % at 12.6 µM; 350,000 compounds, 0.67% hits;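 active = mean inhibition of at least 50% after viability correction, with every replicate also passing that limit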;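 note: firefly luciferase signal divided by Alamar Blue viability fluorescence both relative to DMSO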
# ABHD5-PLIN5 inh: ABHD5-PLIN5 interaction inhibitors, primary screen, cell lysate, split luciferase complementation, luminescence | 360,000 compounds, 0.78% hits | inhibition, % at 4 µM | Split G. princeps luciferase complementation, 4 h | Perilipin-5 (Homo sapiens) + 1-acylglycerol-3-phosphate O-acyltransferase ABHD5 (Homo …;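 active = inhibition above the mean inhibition across every tested compound plus 3 SD, cut at about 22% in these data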;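 note: 0% = DMSO only wells and the 100% control is not disclosed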
# Target sequence (Q00G26 whole entry, looked up): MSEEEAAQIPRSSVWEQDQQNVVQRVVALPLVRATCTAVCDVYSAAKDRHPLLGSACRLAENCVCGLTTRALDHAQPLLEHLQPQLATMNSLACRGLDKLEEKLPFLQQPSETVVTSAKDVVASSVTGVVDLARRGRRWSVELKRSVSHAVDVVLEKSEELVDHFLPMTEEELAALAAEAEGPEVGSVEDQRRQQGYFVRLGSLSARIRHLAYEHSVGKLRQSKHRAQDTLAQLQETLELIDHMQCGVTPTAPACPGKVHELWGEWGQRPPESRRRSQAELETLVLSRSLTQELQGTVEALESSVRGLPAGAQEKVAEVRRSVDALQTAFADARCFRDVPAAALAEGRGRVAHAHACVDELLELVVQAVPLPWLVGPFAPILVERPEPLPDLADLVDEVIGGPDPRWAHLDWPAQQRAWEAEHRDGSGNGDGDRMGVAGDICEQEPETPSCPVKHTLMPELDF
# Target sequence (Q8WTS1 whole entry, looked up): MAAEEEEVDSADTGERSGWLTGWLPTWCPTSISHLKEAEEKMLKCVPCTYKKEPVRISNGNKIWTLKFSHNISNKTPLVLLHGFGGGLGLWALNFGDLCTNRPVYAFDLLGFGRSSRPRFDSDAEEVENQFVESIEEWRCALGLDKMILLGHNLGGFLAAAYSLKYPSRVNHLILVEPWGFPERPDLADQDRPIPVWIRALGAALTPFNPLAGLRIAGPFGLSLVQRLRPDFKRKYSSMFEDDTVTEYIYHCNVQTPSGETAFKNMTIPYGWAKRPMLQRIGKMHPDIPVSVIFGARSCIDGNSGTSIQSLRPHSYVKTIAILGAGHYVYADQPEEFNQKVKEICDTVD
# Shn3 inh set2: reduction of Shn3 3'UTR firefly luciferase signal, primary screen, Schnurri-3 inhibitor project, cell-based, Clone20 osteoblasts, set 2; 360,000 compounds, 0.52% hits; Clone20 osteoblast Shn3 3'UTR firefly luciferase, 24 h; inhibition, % at 12.5 µM; AID 588674, 2011;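 active = mean inhibition of at least 75% with every replicate also reaching 75%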;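 note: 0% = median of neutral control wells and 100% = pilot-screen positive control compound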
# TRPM1 prom inh: inhibitors of MITF-dependent TRPM1 promoter reporter, primary screen, cell-based, SK-MEL-5, single point, luciferase; 330,000 compounds, 0.83% hits; inhibition, % at 12.5 µM; SK-MEL-5 TRPM1 promoter luciferase, 24 h;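 active = mean inhibition across replicates of 60% or more, whatever share of single replicates reaches that level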
# PAX8 inh HTS: inhibitors of PAX8-driven TPO luciferase reporter, primary screen, RMG-I cells, single concentration; SteadyGlo, 24 h; inhibition, % at 12.6 µM; 360,000 compounds, 1.2% hits; AID 652154, 2013;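 active = mean replicate inhibition at least 60% with every replicate also reaching 60%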;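 note: luciferase light reporting Pax8 driven TPO promoter activity; plate controls were median of neutral control wells for no effect and mitoxantrone controls for full effect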
# Starred values were filed as active, the others as inactive; ? = inconclusive; · = no result shown. Compounds with a hit are over-represented: about 3% of the library has one in this group of screens.
SMILES,Peg3 promoter,EWS-Fli inh,ABHD5-PLIN5 inh,Shn3 inh set2,TRPM1 prom inh,PAX8 inh HTS
C[C@@H]1CN([C@@H](C)CO)C(=O)c2cccc(NS(C)(=O)=O)c2O[C@@H]1CN(C)C(=O)Nc1ccc(F)cc1,·,-6,·,·,·,9
CCOc1ccccc1N(CC(=O)Nc1ccc(S(=O)(=O)N2CCOCC2)cc1)S(=O)(=O)c1ccc(Cl)cc1,10,-6,6,3,-12,62*
Cc1cccc(Cn2ncc(Cl)c(Cl)c2=O)c1,44,?,8,51,28,·
O=C(N/N=C/c1ccccc1O)c1cccc(C(F)(F)F)c1,28,·,0,93*,38,27
CCCCCCC[C@@H](C/C=C/CCC(=O)N(C)C/C(=C/Cl)C/C(=C\C(=O)N1C[C@H](O)CC1=O)OC)OC,7,16,-1,61,11,28
COc1ccc(-n2nc3c(N4CCC(C(=O)NC5CCCCC5)CC4)nnc(C)c3c2C)cc1,71*,·,-3,-4,51,·
COc1ccc(CN(C)C[C@H]2OCCCC[C@@H](C)Oc3ccc(NC(=O)Nc4ccc(C(F)(F)F)cc4)cc3C(=O)N([C@@H](C)CO)C[C@H]2C)cc1,·,69*,·,·,·,?
CNC(=O)C[C@H]1CC[C@@H]2[C@H](COc3ccc(NC(=O)c4cnccn4)cc3C(=O)N2C)O1,·,-6,·,·,·,-27
COc1ccc(S(=O)(=O)Nc2ccc3c(c2)CC(=O)N([C@@H](C)CO)C[C@@H](C)[C@H](CN(C)Cc2ccc(-c4ccccc4)cc2)O3)cc1,·,-9,·,·,·,95*
CCOC(=O)N1CCC(NC(=O)c2ccc3c(c2)N=C(C)c2c(C)ccc(C)c2S3)CC1,21,44,-3,31,59,96*
C[C@H](CO)N1C[C@H](C)[C@H](CN(C)Cc2ccc(C(F)(F)F)cc2)OCCCC[C@H](C)Oc2ccc(NC(=O)Nc3ccc(C(F)(F)F)cc3)cc2C1=O,·,-5,·,·,·,15
Cc1sc2ncnc(SCC(=O)N3c4ccccc4Sc4ccc(Cl)cc43)c2c1C,9,-2,-6,17,-4,-7
COc1ccc(N2C(=O)C(Cl)=C(Oc3cccc(OC)c3)C2=O)cc1,107*,·,1,36,24,·
CC(=O)N1N=C(c2cccc(NS(=O)(=O)c3ccc(C)cc3)c2)CC1c1ccco1 (stereo not drawn),31,·,6,9,7,17
Cc1cccc(S(=O)(=O)N2CC[C@@H]3[C@H]2c2cc(C4=CCCCC4)ccc2N[C@@H]3CO)c1,·,8,·,·,·,91*
CCOC(=O)c1cn(CC(=O)Nc2cccc(Cl)c2C)nn1,12,·,0,95*,9,·
Cc1ccc(NC2=CC(=O)C(=O)c3ccccc32)c(C)c1,42,33,3,37,·,27
C[C@@H]1CN([C@@H](C)CO)C(=O)c2cc(NC(=O)CCCN(C)C)ccc2O[C@@H]1CN(C)CC1CCCCC1,·,4,·,·,·,·
CO[C@H]1CN(C)C(=O)c2cc(C#N)ccc2OCC[C@@H]2CC[C@@H](OC)[C@H](CN(C)C(=O)[C@H]1C)O2,·,8,·,·,·,-2
O=C(N/N=C\C=C\c1ccc([N+](=O)[O-])o1)c1cccs1,28,10,2,-5,83*,16
C[C@@H]1CN([C@H](C)CO)C(=O)c2cccc(NC(=O)c3ccncc3)c2O[C@H]1CN(C)Cc1ccc(Cl)c(Cl)c1,·,-4,·,·,·,61*
Cc1ccc(C)c(-n2nnnc2Sc2nnnn2-c2ccccc2)c1,96*,·,18,2,21,?
COC(=O)C1=C(C(=O)OC)[C@@H]2N(C)c3ccc(OC)cc3[C@@]23C[C@@H](C(=O)OC)N(C(=O)c2ccc(Br)cc2)C3=N1,79*,3,-6,34,2,-2
CCN(C(=O)COC(=O)c1c(C)nn(-c2ccccc2)c1C)C1CCS(=O)(=O)C1 (stereo not drawn),-87,-57,4,-32,-28,-69
C[C@@H]1CN([C@@H](C)CO)C(=O)Cc2cc(NS(C)(=O)=O)ccc2O[C@@H]1CN(C)C(=O)Nc1ccc(C(F)(F)F)cc1,·,10,·,·,·,2
SMILES,Peg3 promoter,EWS-Fli inh,ABHD5-PLIN5 inh,Shn3 inh set2,TRPM1 prom inh,PAX8 inh HTS
C[C@@H]1CN([C@@H](C)CO)C(=O)c2cc(C#C[C@@H](C)O)cnc2O[C@H]1CN(C)C(=O)Cc1ccccn1,·,-4,·,·,·,·
O=C(Nc1ccc2c(c1)[C@@H]1C[C@H](CC(=O)N3CCCCC3)O[C@@H](CO)[C@@H]1O2)NC1CCCCC1,·,1,·,·,·,-1
Nc1ccc2nc(-c3cccc(-c4nc5ccc(N)cc5[nH]4)c3)[nH]c2c1,13,0,-3,-4,14,-4
Cc1ccc([C@@H]2CC(=O)[C@@H]3CN(S(=O)(=O)c4ccccc4C)[C@H](c4ccc(Cl)cc4)C[C@@H]3N2S(=O)(=O)c2ccc(C)cc2)cc1,11,-8,-6,91*,·,15
O=C(CC(SCCO)c1ccc([N+](=O)[O-])cc1)c1ccco1 (stereo not drawn),72*,-2,23*,-4,-4,-20
COc1ccc(CNCc2cc(Cl)ccc2O)cc1,-54,-10,12,3,-9,10
CN(C)c1nc(=NCc2ccco2)ss1,-70,·,90*,42,-7,·
O=C(Nc1cccc(F)c1)N1CCCCN2[C@H](CO)[C@H](c3ccc(C#Cc4ccccc4)cc3)[C@H]2C1,·,73*,·,·,·,?
CC1(C)Cc2c(C#N)c(N3CCN(C(=O)c4ccco4)CC3)nc(-c3ccco3)c2CS1,24,·,4,-15,-3,-9
Cc1ccc(N=Nc2ccc(O)c3ncccc23)cc1,28,41,10,91*,87*,9
